# Calls of active or inactive are those of the source. The calls were made as follows: active = hit-call score of the fitted dose curve at least 0.9, where 1 is the maximum; inactive = score below 0.9.
# Read-out: succinate dehydrogenase complex iron sulfur subunit B (SDHB), SDHB (gene 6390)
# Assay: LTEA_HepaRG_SDHB: Life Technologies and Expression Analysis (LTEA) Assay for succinate dehydrogenase complex iron sulfur subunit B (SDHB) using HepaRG (AID 2283528)
# Conditions: mRNA level, 48 h; actives raise or lower the signal
# Procedure: LTEA_HepaRG is a cell based, multiplexed-readout assay that uses HepaRG, a human liver cell line, with measurements taken at 48 hours after chemical dosing on a 96-well plate.LTEA_HepaRG_SDHB is one of 102 assay component(s) measured in the LTEA HepaRG cell culture assay. It is a marker of Cell proliferation, survival, death.Data from the assay component LTEA_HepaRG_SDHB was analyzed into 1 endpoint. This assay endpoint, LTEA_HepaRG_SDHB, was analyzed with bidirectional fitting relative to DMSO as the negative control and baseline of activity. Using a type of inducible reporter, measures of mRNA induction for gain or loss-of-signal activity can be used to understand regulation of transcription factor activity. To generalize the intended target to other relatable targets, this assay endpoint is annotated to the oxidoreductase intended target family, where the subfamily is ubiquinone.
# A total of 1060 chemcials from the ToxCast library were tested in eight-point concentration-response experiments. Cell culture and cytotoxicity assays were conducted at Thermo Fisher Scientific's Custom Services facility (Madison, WI). A single lot of human HepaRG cells (Thermo Fisher Scientific, Frederick, MD) was used for the cell culture experiments. 96-well format collagen type I coated plates of human HepaRG cells were prepared using established methods. Briefly, cryopreserved HepaRG cells were thawed, plated at a density of approximately 100,000 cells/well in HepaRG Thaw, Plate, and General Purpose media (HPRG770, Thermo Fisher Scientific), and incubated for 48 hours. 0.5% DMSO was selected as vehicle control to balance the requisite need of DMSO in HepaRG cultures to maintain differentiation (for example, baseline metabolism, proportions of hepatocytes vs. cholangiocytes), while enabling further hepatic receptor pathway activation (for example, PXR and CAR) in response to chemical exposure. 48 hours after plating, the culture medium was replaced with HepaRG Serum-Free Incudtion Media. Cells were exposed to each test chemical in duplicate and maintained in CO2 incubators for another 48 hours. Chemical plates were thawed to room temperature and 200x concentrations of treatment groups were prepared. 8-point conentration-reponse curves were made with the highest exposure at 100 uM, followed by half-log dilutions, all in 0.5% DMSO. Each test plate contained variouse controls, induction positive controls (1mM phenobarbital), cytotoxicity positive controls ([…] aflatoxin B1), vehicle controls (0.5% DMSO), and total lysis controls (0.5% DMSO). Cell morphology images were taken using an Essen IncuCyte FLR automated microscope, with six 96-well plates imaged in about 24 minutes. Images were captured and exported and JPEG files. Spent culture media was transfered to black-well plates for the LDH assay, and remaining media was sorted at -80 C for later use. Cells were treated with RLT buffer and frozen until shipped for gene expression analysis. Total RNA was isolated from the cell suspension in 75 uL of Buffer RLT (Qiagen, Germantown, MD 20874) by Quintiles/Expression Analysis (Durham, NC) using a custom isolation procedure. Total RNA from each plate well was transferred to a preamplification plate. Fluidigm's 96.96 Dynamic ArrayTM (Fluidigm, Amsterdam, the Netherlands) technology was used for gene expression analyses by quantitative reverse transcription polymerase chain reaction (qRT-PCR, performed by Quintiles/Expression Analysis, Durham, NC)89. Standard TaqManTM Assays (Applied Biosystems/ThermoFisher Scientific, Foster City, CA) were used to assess the expression of 93 genes selected based on their selectivity and sensitivity to important hepatic receptors known to be modulated by environmental chemicals; importance in human hepatocyte functionality; and hepatotoxicity. […]
Structure (SMILES),outcome,AC50
CCc1nn(C2CCCCC2)c2cc(C3(C#N)CCC(C(=O)O)CC3)ccc12 (stereo not given),inactive,
CC(O)CO (stereo not given),inactive,
CCCCOCCO,inactive,
CCCCCCCC(=O)O,inactive,
CN1CCC[C@H]1c1cccnc1,inactive,
CCC(=C(c1ccc(O)cc1)c1ccc(OCCN(C)C)cc1)c1ccccc1,inactive,
CC#C[C@]1(O)CC[C@H]2[C@@H]3CCC4=CC(=O)CCC4=C3[C@@H](c3ccc(N(C)C)cc3)C[C@@]21C,,26.2 µM (active)
CCCOc1sc(C(=O)N2CCC(c3cc(CN)ccc3F)CC2)c(C)c1Br,inactive,
OC1CCC(C2CCCCC2)CC1 (stereo not given),inactive,
NC(=O)N1C(=O)C(C(=O)c2cc(Cl)cs2)c2cc(F)c(Cl)cc21 (stereo not given),,26.2 µM (active)
CCCCCCCCCCCCc1ccccc1S(=O)(=O)O,inactive,
Cc1oc(-c2ccccc2)nc1CCOc1ccc(C[C@H](Nc2ccccc2C(=O)c2ccccc2)C(=O)O)cc1,,26.1 µM (active)
NC(=O)N(O)[C@@H]1C=C[C@H](Oc2cccc(Oc3ccc(F)cc3)c2)C1,inactive,
CC(C)(C)CC(C)(C)c1ccc(O)c(-n2nc3ccccc3n2)c1,inactive,
Cc1cc(CCN2CCN(c3nsc4ccccc34)CC2)cc2c1NC(=O)CC2(C)C,inactive,
O=C(O)c1ccccc1C(c1ccc(O)cc1)c1ccc(O)cc1,inactive,
CN(C)C=O,inactive,
CCCCC(CC)COC(=O)CCCCC(=O)OCC(CC)CCCC (stereo not given),inactive,
CCCCCCCCCCCCN1CCCC1=O,inactive,
CCCCCCCCCCCCCCCS(=O)(=O)Oc1ccccc1,inactive,

Structure (SMILES),outcome,AC50
COCC(C)O (stereo not given),inactive,
OCCC(F)(F)C(F)(F)C(F)(F)C(F)(F)C(F)(F)C(F)(F)F,inactive,
CC(C)(C)c1ccc(O)c(C(C)(C)C)c1,inactive,
CCC(C)(C)C1CCC(O)CC1 (stereo not given),inactive,
c1ccc2cc3c(ccc4ccccc43)cc2c1,inactive,
CC[C@H](C)[C@@H](C(=O)O)n1sc2ccccc2c1=O,inactive,
c1ccc2c(c1)Cc1ccccc1-2,inactive,
CC(=O)NC1(c2cccc(F)c2)CCN(CC[C@@]2(c3ccc(Cl)c(Cl)c3)CN(c3ccccc3)C(=O)CO2)CC1,inactive,
Cc1cc(C)c(O)c(C)c1,inactive,
CCN(CC)CCNc1ccc(CNC=O)c2sc3ccc(OC)cc3c(=O)c12,inactive,
CCCCCCC(=O)O,inactive,
Oc1cc2ccccc2c2ccccc12,inactive,
C=C(C)C(=O)OCCC(F)(F)C(F)(F)C(F)(F)C(F)(F)C(F)(F)C(F)(F)F,inactive,
CCCCCCCCOC(=O)CCCCCCCCC(=O)OCCCCCCCC,inactive,
CN1CCN(c2ccccc2/C=C2\SCCN(c3ccc(Cl)c(Cl)c3)C2=O)CC1,inactive,
O=c1c(-c2ccc(O)cc2)coc2cc(O)ccc12,inactive,
CC(C)CCCCCCOC(=O)CCCCC(=O)OCCCCCCC(C)C,inactive,
ClC1=C(Cl)C(Cl)(Cl)C(Cl)=C1Cl,inactive,
CCCCCCCCC(=O)O,inactive,
COc1ccc([N+](=O)[O-])cc1N,inactive,
